From PubChem BioAssay (EPA / NIEHS) come the findings set out here.

Assay [1] addresses Estrogen receptor (Homo sapiens) (UniProt P03372). Description: OT_ER_ERaERa_1440: Odyssey Thera (OT) 24-hour HEK293T Protein-Complementation Assay for Estrogen Receptor-alpha/-alpha Homodimer (AID 2283349).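 Also: hits raise fluorescence above DMSO for agonists and antagonists alike.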 Put shortly: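 HEK293T, stable ERα LBD (aa 310-547) homodimer PCA; 24 h compound exposure; mean fluorescence intensity (nuclear for agonists, nuclear plus cytoplasmic for antagonists) vs vehicle; positive fitting direction, DMSO baseline.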

Assay [2] shares this target. The assay is described as follows: OT_ER_ERaERa_0480: Odyssey Thera (OT) 8-hour HEK293T Protein-Complementation Assay for Estrogen Receptor-alpha/-alpha Homodimer (AID 2283351).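 Also: rise in fluorescence from reassembled reporter fragments on ERα LBD homodimer in nucleus or whole cell.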 The method in brief: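 Read-out: fluorescence intensity rise relative to DMSO, nuclear for agonists, nuclear plus cytoplasmic for antagonists. Construct is the ERα LBD (aa 310-547) homodimer fragment-complementation pair, stably expressed in HEK293T; exposure 8 h.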

Assay [3] addresses human Constitutive Androstane Receptor (CAR), NR1I3 (gene 9970) (UniProt Q14994). The assay is described as follows: NVS_NR_hCAR_Antagonist: NovaScreen (NVS) Nuclear Receptor Binding Assay for human Constitutive Androstane Receptor Antagonism (CAR) (AID 2283344). The method in brief: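 Single 25 uM duplicate primary screen, with concentration-series follow-up on actives. Cell-free binding format run in antagonist mode, TR-FRET signal taken 1 h post-dose; activity is signal loss relative to DMSO.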

The target of assay [4] is Androgen Receptor/SRC-1 Co-activator, AR (gene 367) (UniProt P10275). The assay is described as follows: OT_AR_ARSRC1_0960: Odyssey Thera (OT) 16-hour HEK293T Protein-Complementation Assay for Androgen Receptor/SRC-1 Co-activator (AID 2283353).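 Also: actives raise the signal above DMSO so potency reflects increased AR and SRC-1 complex.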 Put shortly: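 Readout: 488 nm nuclear-to-cytoplasmic fluorescence ratio from imaging of at least 400 cells per image, 16 h post-dose. Reporter is Venus YFP complementation between AR and SRC-1 fusions, stably expressed in HEK293T; activity scored upward relative to DMSO.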
Chain of Androgen Receptor/SRC-1 Co-activator, AR (gene 367) (P10275 whole entry, looked up, the tested form may be a part): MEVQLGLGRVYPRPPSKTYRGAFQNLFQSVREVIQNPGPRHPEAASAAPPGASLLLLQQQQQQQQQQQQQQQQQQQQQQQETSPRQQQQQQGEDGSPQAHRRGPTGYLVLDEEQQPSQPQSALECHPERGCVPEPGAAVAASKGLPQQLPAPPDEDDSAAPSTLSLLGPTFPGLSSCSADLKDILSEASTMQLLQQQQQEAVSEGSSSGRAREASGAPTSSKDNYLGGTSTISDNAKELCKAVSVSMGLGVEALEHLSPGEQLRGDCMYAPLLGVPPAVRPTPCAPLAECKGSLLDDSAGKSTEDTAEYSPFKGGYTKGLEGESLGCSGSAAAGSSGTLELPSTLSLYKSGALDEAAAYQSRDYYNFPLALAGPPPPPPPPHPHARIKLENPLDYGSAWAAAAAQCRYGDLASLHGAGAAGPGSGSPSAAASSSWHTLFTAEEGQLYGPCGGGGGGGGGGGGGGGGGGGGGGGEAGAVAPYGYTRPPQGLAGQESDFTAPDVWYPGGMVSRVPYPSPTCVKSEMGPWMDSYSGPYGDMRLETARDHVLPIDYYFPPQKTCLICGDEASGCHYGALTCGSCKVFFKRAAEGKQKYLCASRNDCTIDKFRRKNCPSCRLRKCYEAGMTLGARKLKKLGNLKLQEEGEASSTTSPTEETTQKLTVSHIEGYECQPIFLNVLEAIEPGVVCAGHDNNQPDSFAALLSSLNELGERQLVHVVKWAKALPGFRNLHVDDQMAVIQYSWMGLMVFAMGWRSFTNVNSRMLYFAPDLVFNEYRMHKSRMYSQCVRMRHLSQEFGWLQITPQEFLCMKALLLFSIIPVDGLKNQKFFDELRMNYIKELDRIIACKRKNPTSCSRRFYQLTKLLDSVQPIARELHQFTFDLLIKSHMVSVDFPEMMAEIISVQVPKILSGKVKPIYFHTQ

Assay [5] concerns the target bovine Estrogen Receptor (ER), ESR1 (gene 407238) (UniProt P49884). The assay is described as follows: NVS_NR_bER: NovaScreen (NVS) Nuclear Receptor Binding Assay for bovine Estrogen Receptor (ER) (AID 2283345).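 Also: actives lower the bound radioligand count which means they displace the ER ligand.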 The method in brief: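 Cell-free radioligand binding with bovine uterine membrane extracts, read 18 hours after dosing by scintillation counting. Loss of signal versus DMSO baseline indicates displacement. Primary screen run in duplicate at 25 uM, actives followed in concentration series.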

For assay [6], the target named is Bile acid receptor (Homo sapiens) (UniProt Q96RI1). The assay is described as follows: NVS_NR_hFXR_Antagonist: NovaScreen (NVS) Nuclear Receptor Binding Assay for human Farnesoid X Receptor Antagonism (FXR) (AID 2283350). Here is the method:
NVS_NR_hFXR_Antagonist is a biochemical, single-readout assay that uses extracted gene-proteins in a cell-free assay. Measurements were taken 1 hour after chemical dosing in a 384-well plate.NVS_NR_hFXR_Antagonist is one of one assay component(s) measured or calculated from the NVS_NR_hFXR_Antagonist assay. It is designed to make measurements of fluorescent resonance energy transfer, a form of binding reporter, as detected with fluorescent resonance energy transfer signals by Time-Resolved Fluorescence Resonance Energy Transfer (TR-FRET) technology.Data from the assay component NVS_NR_hFXR_Antagonist was analyzed into 1 assay endpoint. This assay endpoint, NVS_NR_hFXR_Antagonist, was analyzed in the positive analysis fitting direction relative to DMSO as the negative control and baseline of activity. Using a type of binding reporter, loss-of-signal activity can be used to understand changes in the binding as they relate to the gene NR1H4. Furthermore, this assay endpoint can be referred to as a primary readout, because the performed assay has only produced 1 assay endpoint. To generalize the intended target to other relatable targets, this assay endpoint is annotated to the nuclear receptor intended target family, where the subfamily is non-steroidal.
Binding assays used specific radioligands (tritiated, iodinated) with non-radioactive competitive displacement ligands in agonist or antagonist protocols (as indicated) and various reference compounds and inhibitors to titrate specific binding to receptors and transporters. Most enzyme assays (CYPs, kinases, phosphatases, proteases, HDACs) used recombinant protein and specific substrates (fluorescence mostly, some colorimetric and radioactive) and inhibitors, followed by a biochemical separation of substrate and product. All assays for the biochemical HTS were initially run in duplicate at a single concentration (10 uM for CYP450 assays and 25 uM for all others). […] Each assay was run with positive and negative controls, and concurrent controls on every plate. The follow-up (secondary) screen tested active chemical-pairs in concentration series, as well as a few additional assays not tested in the primary screen, some selected negative inactives, and several cases re-run in the concentration series for confirmatory purposes.

The target of assay [7] is Estrogen receptor (Homo sapiens) + Estrogen receptor beta (Homo sapiens) (UniProt P03372+Q92731). Description: OT_ER_ERaERb_0480: Odyssey Thera (OT) 8-hour HEK293T Protein-Complementation Assay for Estrogen Receptor-alpha/-beta Heterodimer (AID 2283352). The method in brief:
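Compound added to HEK293T cells carrying split-reporter-tagged ER-alpha and ER-beta LBDs, incubated 8 hours, then imaged by laser scanning cytometer. Signal rise in nucleus, or nucleus and cytoplasm, over vehicle was fitted in the positive direction.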

A further assay relates to NCBI gene 100848466. The assay is described as follows: NVS_NR_bPR: NovaScreen (NVS) Nuclear Receptor Binding Assay for bovine Progextron Receptor (PR) (AID 2283343).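 Also: actives lower bound radioligand signal below DMSO meaning displacement of the label.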 Put shortly: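 Competitive radioligand binding with membranes from bovine uterus, scintillation read-out at 18 h post-dose. Compounds first tested in duplicate at 25 uM, then actives in concentration series; loss-of-signal relative to DMSO.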

In assay [8] the target is chimpanzee Androgen Receptor (AR), AR (gene 747460) (UniProt O97775). Description: NVS_NR_cAR: NovaScreen (NVS) Nuclear Receptor Binding Assay for chimpanzee Androgen Receptor (AR) (AID 2283346).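 Also: radioligand displacement from AR measured by scintillation counting in a cell-free assay; a loss of bound radioligand signal versus DMSO counts as binding.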 The method in brief:
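Cell-free competition binding with insect-cell (Sf9/Sf21) extracted chimpanzee AR; scintillation signal from lysate at 72 h. Screened in duplicate at 25 uM, then concentration-response for actives; fitting relative to DMSO.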

For assay [9], the target named is rat Glycine Receptor, Strychnine-sensitive (GlyRStrySens), Glra1 (gene 25674) (UniProt P07727). The assay is described as follows: NVS_LGIC_rGlyRStrySens: NovaScreen (NVS) Ligand-Gated Ion Channel Assay for rat Glycine Receptor, Strychnine-sensitive (GlyRStrySens) (AID 2283341). The method in brief: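 Radioligand displacement on rat spinal cord membranes, 1 hr, filter scintillation read-out. Single-concentration duplicate screen at 25 uM; chemicals meeting threshold (e.g., 30% inhibition) rerun in concentration-response up to 50 uM. Loss of binding fitted versus DMSO.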
Chain of rat Glycine Receptor, Strychnine-sensitive (GlyRStrySens), Glra1 (gene 25674) (P07727 whole entry, looked up): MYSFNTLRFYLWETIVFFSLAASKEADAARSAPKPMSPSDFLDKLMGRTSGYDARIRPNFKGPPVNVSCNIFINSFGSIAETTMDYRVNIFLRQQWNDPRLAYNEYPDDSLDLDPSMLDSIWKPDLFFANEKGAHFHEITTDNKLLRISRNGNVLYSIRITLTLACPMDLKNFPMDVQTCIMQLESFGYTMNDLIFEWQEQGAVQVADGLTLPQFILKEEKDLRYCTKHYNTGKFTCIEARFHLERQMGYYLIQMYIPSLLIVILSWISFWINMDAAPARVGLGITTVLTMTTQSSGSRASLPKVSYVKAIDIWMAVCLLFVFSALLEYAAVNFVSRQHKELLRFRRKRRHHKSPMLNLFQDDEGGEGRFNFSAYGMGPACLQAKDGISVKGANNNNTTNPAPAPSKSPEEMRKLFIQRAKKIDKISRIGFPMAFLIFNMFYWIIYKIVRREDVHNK

Structures are written as SMILES. Inconclusive results are not listed. The source made the active and inactive calls. The calls were made as follows: active = hit-call score of the fitted dose curve at least 0.9, where 1 is the maximum; inconclusive = response in the unintended direction; inactive = score below 0.9.

Chain of chimpanzee Androgen Receptor (AR), AR (gene 747460) (O97775 whole entry, looked up): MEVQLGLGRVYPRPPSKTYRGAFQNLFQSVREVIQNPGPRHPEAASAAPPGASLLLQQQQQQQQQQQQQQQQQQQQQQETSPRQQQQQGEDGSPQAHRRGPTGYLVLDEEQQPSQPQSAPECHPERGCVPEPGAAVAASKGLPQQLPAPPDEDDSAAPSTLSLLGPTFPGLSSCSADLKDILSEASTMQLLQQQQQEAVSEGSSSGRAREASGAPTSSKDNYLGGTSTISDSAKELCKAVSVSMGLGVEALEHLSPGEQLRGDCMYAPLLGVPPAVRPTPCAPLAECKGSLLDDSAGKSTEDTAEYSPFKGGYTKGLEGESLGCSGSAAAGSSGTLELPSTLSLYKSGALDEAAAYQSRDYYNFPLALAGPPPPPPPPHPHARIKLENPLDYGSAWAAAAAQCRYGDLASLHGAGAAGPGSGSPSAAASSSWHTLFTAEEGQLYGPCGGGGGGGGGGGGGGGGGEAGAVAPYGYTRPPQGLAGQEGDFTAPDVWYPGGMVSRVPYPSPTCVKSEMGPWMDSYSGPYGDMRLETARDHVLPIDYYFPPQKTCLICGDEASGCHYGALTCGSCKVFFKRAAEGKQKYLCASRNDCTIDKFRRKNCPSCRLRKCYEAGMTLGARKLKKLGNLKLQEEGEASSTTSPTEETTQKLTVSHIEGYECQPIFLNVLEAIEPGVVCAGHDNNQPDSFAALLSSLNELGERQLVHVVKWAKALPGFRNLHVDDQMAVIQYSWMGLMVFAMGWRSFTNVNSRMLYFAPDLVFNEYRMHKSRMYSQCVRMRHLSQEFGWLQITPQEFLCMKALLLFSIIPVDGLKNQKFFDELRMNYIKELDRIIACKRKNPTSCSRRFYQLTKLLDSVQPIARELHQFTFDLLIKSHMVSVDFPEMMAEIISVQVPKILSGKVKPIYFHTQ
Chain of bovine Estrogen Receptor (ER), ESR1 (gene 407238) (P49884 whole entry, looked up): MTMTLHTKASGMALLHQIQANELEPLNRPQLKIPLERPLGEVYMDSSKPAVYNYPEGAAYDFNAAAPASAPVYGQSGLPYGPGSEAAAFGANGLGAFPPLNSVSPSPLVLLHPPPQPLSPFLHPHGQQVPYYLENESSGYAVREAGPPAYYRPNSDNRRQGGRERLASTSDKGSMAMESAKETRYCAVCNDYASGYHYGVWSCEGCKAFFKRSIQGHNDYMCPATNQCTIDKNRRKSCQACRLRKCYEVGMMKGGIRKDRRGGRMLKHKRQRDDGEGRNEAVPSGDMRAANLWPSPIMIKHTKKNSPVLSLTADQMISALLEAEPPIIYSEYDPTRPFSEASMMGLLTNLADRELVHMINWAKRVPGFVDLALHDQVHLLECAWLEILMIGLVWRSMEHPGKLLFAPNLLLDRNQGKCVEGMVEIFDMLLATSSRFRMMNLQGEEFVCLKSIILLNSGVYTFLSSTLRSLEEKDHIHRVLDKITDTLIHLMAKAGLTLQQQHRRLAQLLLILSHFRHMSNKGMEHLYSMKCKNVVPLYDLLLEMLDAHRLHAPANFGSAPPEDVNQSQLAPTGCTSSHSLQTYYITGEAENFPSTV
Chain of human Constitutive Androstane Receptor (CAR), NR1I3 (gene 9970) (Q14994 whole entry, looked up): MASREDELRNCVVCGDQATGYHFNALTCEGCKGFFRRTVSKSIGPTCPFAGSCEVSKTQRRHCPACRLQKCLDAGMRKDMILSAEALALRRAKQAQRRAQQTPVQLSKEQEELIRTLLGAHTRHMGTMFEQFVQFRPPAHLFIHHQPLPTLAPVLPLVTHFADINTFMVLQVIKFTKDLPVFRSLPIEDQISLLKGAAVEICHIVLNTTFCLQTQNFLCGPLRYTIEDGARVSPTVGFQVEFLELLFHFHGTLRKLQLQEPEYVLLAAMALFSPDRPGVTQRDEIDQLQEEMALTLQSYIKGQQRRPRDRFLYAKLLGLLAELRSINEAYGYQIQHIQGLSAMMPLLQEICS
Chain of Estrogen receptor (Homo sapiens) + Estrogen receptor beta (Homo sapiens) (P03372 whole entry, looked up): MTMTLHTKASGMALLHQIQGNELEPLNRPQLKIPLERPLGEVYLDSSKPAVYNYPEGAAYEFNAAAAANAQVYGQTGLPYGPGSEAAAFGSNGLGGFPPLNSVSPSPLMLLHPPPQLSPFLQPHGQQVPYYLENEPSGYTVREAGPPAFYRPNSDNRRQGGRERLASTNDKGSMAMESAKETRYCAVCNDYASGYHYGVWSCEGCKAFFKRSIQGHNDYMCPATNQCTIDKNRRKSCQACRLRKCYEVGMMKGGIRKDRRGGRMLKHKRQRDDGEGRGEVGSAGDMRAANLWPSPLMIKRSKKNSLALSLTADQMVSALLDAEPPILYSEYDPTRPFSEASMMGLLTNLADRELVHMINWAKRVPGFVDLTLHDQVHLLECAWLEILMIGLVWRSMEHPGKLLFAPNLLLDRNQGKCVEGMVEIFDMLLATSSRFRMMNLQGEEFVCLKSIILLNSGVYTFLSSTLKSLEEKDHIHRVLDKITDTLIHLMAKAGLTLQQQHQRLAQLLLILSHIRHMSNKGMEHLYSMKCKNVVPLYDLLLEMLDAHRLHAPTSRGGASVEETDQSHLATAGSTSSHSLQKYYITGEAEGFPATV
Chain of Estrogen receptor (Homo sapiens) + Estrogen receptor beta (Homo sapiens) (Q92731 whole entry, looked up): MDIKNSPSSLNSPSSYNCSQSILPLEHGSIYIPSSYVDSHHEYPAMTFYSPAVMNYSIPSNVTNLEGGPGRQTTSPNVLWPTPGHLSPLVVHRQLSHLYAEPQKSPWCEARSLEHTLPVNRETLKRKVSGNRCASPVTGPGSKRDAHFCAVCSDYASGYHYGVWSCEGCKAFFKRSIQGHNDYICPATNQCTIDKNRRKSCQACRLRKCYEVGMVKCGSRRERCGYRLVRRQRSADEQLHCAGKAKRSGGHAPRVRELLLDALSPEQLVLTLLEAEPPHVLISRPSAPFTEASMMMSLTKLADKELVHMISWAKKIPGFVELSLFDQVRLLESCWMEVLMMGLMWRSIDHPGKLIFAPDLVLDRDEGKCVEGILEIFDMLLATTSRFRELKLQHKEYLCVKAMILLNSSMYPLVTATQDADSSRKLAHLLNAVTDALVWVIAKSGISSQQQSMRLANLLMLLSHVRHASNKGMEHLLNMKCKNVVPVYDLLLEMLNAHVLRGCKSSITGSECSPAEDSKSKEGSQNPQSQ
Chain of Estrogen receptor (Homo sapiens) (P03372 whole entry, looked up, the tested form may be a part): as the sequence (P03372 whole entry, looked up) above
Chain of Bile acid receptor (Homo sapiens) (Q96RI1 whole entry, looked up): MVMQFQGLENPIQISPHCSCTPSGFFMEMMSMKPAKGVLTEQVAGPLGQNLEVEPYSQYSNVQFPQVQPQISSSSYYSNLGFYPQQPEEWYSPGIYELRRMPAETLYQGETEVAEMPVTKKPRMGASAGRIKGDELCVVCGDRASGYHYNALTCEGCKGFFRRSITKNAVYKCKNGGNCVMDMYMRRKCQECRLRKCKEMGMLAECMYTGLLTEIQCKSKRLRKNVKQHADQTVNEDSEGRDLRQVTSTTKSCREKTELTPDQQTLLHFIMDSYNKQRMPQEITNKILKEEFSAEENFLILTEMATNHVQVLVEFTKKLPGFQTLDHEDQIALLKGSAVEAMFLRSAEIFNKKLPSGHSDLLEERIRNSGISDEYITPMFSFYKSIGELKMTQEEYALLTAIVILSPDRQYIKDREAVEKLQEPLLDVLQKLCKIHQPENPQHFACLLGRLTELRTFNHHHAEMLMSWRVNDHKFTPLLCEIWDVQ

In general, AC50 refers to the concentration at which the activity in the assay is half-maximal. For the compound `CCCCC(CC)COC(=O)CCCCCCCCC(=O)OCC(CC)CCCC` (stereo not given), the AC50 in assay [1] was 12.1 µM (active); in assay [2], 0.949 µM (active).

For the compound `CN(C)c1ccc(N=NS(=O)(=O)O)cc1`, the result in [3] and in assay [4] was inactive.

Take `Nc1ccc(Nc2ccccc2)cc1`: the call in [5] and in assay [1] was inactive.

In the case of `COC(=O)c1c(Cl)c(Cl)c(C(=O)OC)c(Cl)c1Cl`, the call in assay [1], in [6], in assay [2] and in [7] was inactive.

Turning to `O=P(OC(CCl)CCl)(OC(CCl)CCl)OC(CCl)CCl`, the AC50 in the assay with NCBI gene 100848466 was 8.22 µM (active); in [8], 13.3 µM (active). The compound was classed as inactive in [1], in [2] and in [7].

Consider `O=c1[nH]c2ccc(S(=O)CCN3CCC(Cc4ccc(F)cc4)CC3)cc2o1` (stereo not given), for which the call in assay [1] and in assay [2] was inactive.

With `COc1ccc2sc(C(=O)Nc3nnn[nH]3)c(OC(C)C)c2c1`, the outcome in assay [8], in [1], in [2] and in assay [7] was inactive.

`CCc1cc(SCc2sc(-c3ccc(C(F)(F)F)cc3)nc2CN2CCN(c3ccc(OC)cc3)CC2)ccc1OCC(=O)O`: the concentration at half-maximal activity (AC50) was 40.3 µM (active) in the assay on NCBI gene 100848466 and 29 µM (active) in [8].

For `C=CCCCCCCCCC(=O)O`, the compound was classed as inactive in assay [5], in assay [1], in assay [2] and in [7].

On to `CCOc1cccc(-n2cc(C(=O)N3CCN(c4cc(C(=O)O)c5ccccc5c4)CC3)nc2-c2ccc(C)cc2)c1`, for which the concentration at half-maximal activity (AC50) in assay [8] is 20.4 µM (active); in assay [4] it was 23.9 µM (active).

In the case of `CCCCCCc1ccc(O)cc1O`, the compound was classed as inactive in assay [8]. For the same compound, in assay [4], the AC50 was 92.3 µM (active).

Take `O=C(OC[C@H]1O[C@@H](OC(=O)c2cc(O)c(O)c(OC(=O)c3cc(O)c(O)c(O)c3)c2)[C@H](OC(=O)c2cc(O)c(O)c(OC(=O)c3cc(O)c(O)c(O)c3)c2)[C@@H](OC(=O)c2cc(O)c(O)c(OC(=O)c3cc(O)c(O)c(O)c3)c2)[C@@H]1OC(=O)c1cc(O)c(O)c(OC(=O)c2cc(O)c(O)c(O)c2)c1)c1cc(O)c(O)c(OC(=O)c2cc(O)c(O)c(O)c2)c1`: the AC50 in assay [8] was 0.472 µM (active).

Consider `O=C(O)c1cc(N=Nc2ccc(S(=O)(=O)Nc3ccccn3)cc2)ccc1O`, for which, in assay [8], the AC50 was 5.35 µM (active).

For `CC(C)=CCC/C(C)=C\CO`, the compound was classed as inactive in assay [3], in assay [8] and in [6].

Consider `COc1cccc(-c2ccc(/C=C\CN3CCCCCC3)cc2Cl)c1`, for which the outcome in assay [9], in assay [3], in assay [5], in assay [1], in [6] and in assay [7] was inactive.

Take `Cc1ccc(S(=O)(=O)O)cc1C`: the call in assay [1] and in [2] was inactive.

As for `COc1ccc(-n2nc(C(F)F)cc2-c2ccc(S(C)=O)cc2)cc1` (stereo not given), the call in [9], in assay [1] and in [2] was inactive.

Regarding `O=C(O)c1cccc(N(Cc2cccnc2)c2ccc(OC(F)F)c(OC(F)F)c2)c1`, the concentration at half-maximal activity (AC50) was 2.81 µM (active) in assay [8] and 37.1 µM (active) in assay [4].

Turning to `Nc1nc2ncc(CNc3ccc(C(=O)N[C@@H](CCC(=O)O)C(=O)O)cc3)nc2c(=O)[nH]1`, the compound was called inactive in assay [8] and in assay [4].

For the compound `CC[C@H](C)C(=O)O[C@H]1C[C@@H](C)C=C2C=C[C@H](C)[C@H](CC[C@@H]3C[C@@H](O)CC(=O)O3)[C@H]21`, the AC50 in assay [8] is 24.9 µM (active); in assay [6], 31.5 µM (active). For the same compound, the outcome in assay [1], in [2] and in assay [7] was inactive.

On to `CCOC(=O)COc1ccc2c(c1)CC(NCC(O)c1cccc(Cl)c1)CC2` (stereo not given), for which the call in [1] and in assay [2] was inactive.

As for `Oc1ccc2c(c1)-c1ccccc1C2`, the values for the concentration at half-maximal activity (AC50) (in the assay on NCBI gene 100848466; in [8]; in assay [4]) were 25 µM (active), 8.77 µM (active) and 35.1 µM (active), respectively.

Consider `CC(C)=CCC/C(C)=C/CO`, for which the compound was called inactive in assay [8].

Turning to `CC/C(=C\C(=N/O)C(N)=O)C(C)[N+](=O)[O-]` (stereo not given), the compound was called inactive in assay [9], in assay [5], in assay [1] and in [2].

As for `CNS(=O)(=O)c1cc(C(=O)N2CCC(CCN3C4CCC3CC(n3c(C)nc5ccccc53)C4)(c3cccc(F)c3)CC2)c(Cl)cc1F` (stereo not given), the figures for the half-maximal activity concentration (AC50) in [8], in assay [6] and in assay [4] were 11.3 µM (active), 8.21 µM (active) and 31.9 µM (active), respectively.

For `Fc1ccccc1[C@@H](F)COC1CCC(Nc2ncnc3[nH]ncc23)CC1` (stereo not given in full), in assay [4], the AC50 was 33.2 µM (active).

Consider `CC(C)CCO`, for which the outcome in assay [1], in [2] and in [7] was inactive.

For `Cc1ccc(O)cc1`, the call in assay [4] was inactive.

Take `O=C(O)c1cccc(Oc2ccccc2)c1`: the result in assay [1] and in assay [2] was inactive.

Turning to `CCCN(C1CCN(C(=O)C2CCNCC2)CC1)[C@@H]1CCc2ccc(OC)cc2C1`, in assay [4], the call was inactive.

`CC(C)c1cccc(C(C)C)c1N1C(=O)c2ccc(O)cc2C1=O`: the half-maximal activity concentration (AC50) in assay [6] is 41.1 µM (active).

Consider `CC(C)=CCCC(C)=CC=O`, for which the compound was called inactive in [1], in [2] and in [7].

As for `O=c1n(CC2CO2)c(=O)n(CC2CO2)c(=O)n1CC1CO1` (stereo not given), the outcome in assay [1], in assay [2] and in assay [7] was inactive.

As to `CCn1nc(Cc2ccccc2)cc1C1CCN(C[C@H]2C[C@H](N(C)[C@@H](C(=O)O)C(C)C)C[C@@H]2c2cccc(F)c2)CC1`, the call in assay [1], in assay [2] and in assay [7] was inactive.

For `Cn1c(=O)cc(Oc2ccc(F)cc2F)c2cnc(NCC(C)(C)O)nc21`, the concentration at half-maximal activity (AC50) was 50 µM (active) in assay [1] and 24.4 µM (active) in assay [2]. Moreover, in [7], the outcome was inactive.
